From PubChem BioAssay
Only some compounds are listed: those with a hit (about 6.7% of all), similar ones and a draw of the others.
Autofluor counter: compound fluorescence in toxin protease inhibitor counterscreen; compound autofluorescence counterscreen, microsphere flow cytometry; hits give high values; fluorescence intensity (no concentration beside the values); actives 3.1% (n = 360,000); AID 624483; in the data active = fluorescence intensity above about 16000; inconclusive = no clear call, values can overlap the other calls
Anthrax LF prot: inhibitors of Bacillus anthracis lethal factor protease; multiplex microsphere protease cleavage assay, LF; inhibition, % at 10 µM; actives 0.12% (n = 360,000); P15917; also: plate controls were buffer without enzyme for full effect and enzyme alone for no effect
Target sequence (P15917 whole entry, looked up): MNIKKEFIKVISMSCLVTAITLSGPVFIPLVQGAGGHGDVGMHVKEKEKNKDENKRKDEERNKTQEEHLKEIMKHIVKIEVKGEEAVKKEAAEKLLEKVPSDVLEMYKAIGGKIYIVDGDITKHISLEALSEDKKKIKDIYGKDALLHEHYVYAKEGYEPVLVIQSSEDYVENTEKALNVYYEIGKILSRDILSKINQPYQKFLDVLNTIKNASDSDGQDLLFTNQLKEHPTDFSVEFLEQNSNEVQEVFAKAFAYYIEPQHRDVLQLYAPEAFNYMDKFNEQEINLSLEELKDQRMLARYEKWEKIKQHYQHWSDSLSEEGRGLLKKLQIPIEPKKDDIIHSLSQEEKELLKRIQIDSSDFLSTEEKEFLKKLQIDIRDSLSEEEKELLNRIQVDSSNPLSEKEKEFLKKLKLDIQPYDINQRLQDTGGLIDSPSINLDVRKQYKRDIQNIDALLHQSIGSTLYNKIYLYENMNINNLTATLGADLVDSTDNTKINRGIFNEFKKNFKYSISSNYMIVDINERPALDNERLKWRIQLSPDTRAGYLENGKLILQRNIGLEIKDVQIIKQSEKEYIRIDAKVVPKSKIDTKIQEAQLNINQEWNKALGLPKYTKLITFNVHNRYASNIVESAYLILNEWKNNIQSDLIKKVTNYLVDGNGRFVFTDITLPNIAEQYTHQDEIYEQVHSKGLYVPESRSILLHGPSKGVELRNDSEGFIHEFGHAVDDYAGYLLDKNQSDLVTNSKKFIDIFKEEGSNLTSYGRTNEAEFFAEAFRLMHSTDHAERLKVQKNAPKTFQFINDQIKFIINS
BoNT A protease: inhibitors of Botulinum neurotoxin A light chain protease; inhibition, % at 10 µM; multiplex microsphere protease substrate cleavage, flow cytometry; actives 0.17% (n = 360,000); also: plate controls were buffer without enzyme for full effect and enzyme alone for no effect
GDH-TPI inh: inhibits GDH-TPI coupling enzymes, artifact for Mtb FBA screen; actives 1.2% (n = 360,000); GDH-TPI coupled enzyme counterscreen, NADH absorbance; inhibition, % at 4.8 µM; in the data active = inhibition above about 30%;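 also: 0% = DMSO wells and 100% = wells lacking the enzyme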
Mtb FBA inh: inhibits M. tuberculosis FBA enzyme. AID 588726. actives 2.3% (n = 360,000). purified M. tuberculosis FBA, fluorescence read-out. inhibition, % at 1 µM. P9WQA3; in the data active = inhibition above about 27%;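 also: 0% = vehicle and 100% = reference inhibitor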
BoNT-F LC inh: BoNT F light chain protease inhibition; Multiplex microsphere protease cleavage assay, flow cytometry; inhibition, % at 10 µM; actives 0.22% (n = 360,000); AID 588497; in the data active = inhibition above about 35%, passing the limit was not always enough; inconclusive = no clear call, values can overlap the other calls; also: plate controls were buffer without enzyme for full effect and enzyme alone for no effect
The depositor's hits bear a star; u = inconclusive; + = active, no number. Rule as the data show it, unless noted: active = inhibition above about 30%; inconclusive = no clear call, values can overlap the other calls; inactive = below that.

SMILES | Autofluor counter | Anthrax LF prot | BoNT A protease | GDH-TPI inh | Mtb FBA inh | BoNT-F LC inh
COc1cccc(CN(C)C(=O)c2cccnc2SC)c1OC | 3482 | -6 | 0 | -3 | 2 | -3
Cc1cccc(NC(=O)CN2CCN(CC(=O)Nc3ccc(-c4ccccc4)cc3)CC2)c1C | 3779 | -6 | -5 | -7 | 0 | -12
CCc1ccccc1NS(=O)(=O)c1cc2c(cc1C)n(C)c(=O)c(=O)n2C | 6026 | -3 | -1 | 12 | 3 | -3
Cc1cc(C)cc(N(C(=O)CNS(=O)(=O)c2ccccc2)C(C(=O)NCc2ccccc2)c2ccc(C)o2)c1 (stereo not drawn) | 7695 | -4 | 0 | 6 | 4 | -8
CCN(CC)C(=O)C1CCCN(Cc2ccc(OC)c(C)c2)C1 (stereo not drawn) | 16141* | -2 | 2 | 9 | 2 | 2
CCC1(CC)C(=O)C2=C3C1[C@H](C(=O)OC)C=C(C(=O)OC)C[C@H]3n1c(=O)n(C)c(=O)n1[C@H]2C (stereo partly drawn) | 3835 | 9 | 1 | 7 | 3 | 8
COc1cc(NC(=O)CCc2nnc3ccc(N4CCC(C)CC4)nn23)cc(OC)c1 | 5378 | 1 | 1 | -4 | -1 | 1
CCc1nn2cc(-c3ccccc3)nc2s1 | 4048 | 2 | 1 | 4 | -4 | -9
COc1cc(-c2cc(C(=O)Nc3ccc(N4CCOCC4)cc3)c3ccccc3n2)cc(OC)c1OC | 3786 | -8 | 0 | 42* | -2 | -1
NS(=O)(=O)c1ccc(CCNC(=O)c2cc(-c3ccccc3)nc3ccccc23)cc1 | 2560 | 2 | 0 | 7 | 2 | -3
COc1ccc(-c2cc3ncnc(Cl)c3s2)cc1 | 7134 | 1 | -3 | 16 | + | -4
CC(C)COc1ccc(-c2nnc(-c3ccncc3)o2)cc1 | 17655* | -2 | -4 | -1 | 0 | -11
Clc1ccccc1Cn1nnc2c(N3CCCC3)ncnc21 | 23668* | -2 | -1 | 4 | 1 | -2
O=C(COC(=O)c1ccc([N+](=O)[O-])cc1)Nc1ccc(Cl)cn1 | u | 4 | 3 | -2 | 2 | -15
CN1CCN(Cc2nc3c(c(=O)[nH]c(=O)n3C)n2CCc2ccccc2)CC1 | 5776 | -6 | 0 | 4 | -2 | -9
Cn1c(=O)[nH]c(=O)c2c1nc(NCc1ccco1)n2Cc1ccccc1Cl | 3674 | -6 | 0 | 3 | -2 | -3
CC1Cc2cc(/C=C3/SC(=S)NC3=O)ccc2O1 (stereo not drawn) | 3771 | 11 | -2 | 37* | -8 | u
CSc1nnc(-c2ccccc2)c(-c2ccccc2)n1 | u | -1 | 0 | 17 | 6 | 9
O=C1CSC(=S)N1N=Cc1cccc(OCc2ccccc2)c1 | 2903 | -11 | 0 | 16 | -2 | -4
CCOC(=O)c1ccc(NC(=O)CC2S/C(=N/N=C/c3c[nH]c4ccccc34)NC2=O)cc1 (stereo not drawn) | 2142 | -2 | 0 | 32* | -3 | 0
CCOC(=O)c1c(C)[nH]c(C(=O)CSc2nc(C)cc(C)n2)c1C | 3116 | -2 | 0 | 7 | -2 | -7
Cc1cc(N/C=C\c2nnnn2-c2ccccc2)no1 | 2100 | -4 | 0 | 1 | -3 | -1
Cc1cccc2c(C(=O)O)c3c(nc12)CCCCC3 | 2441 | 1 | 0 | 3 | 1 | -4
CCCCSc1nnc(-c2cc(Br)ccc2N)c(=O)[nH]1 | 20791* | -3 | u | 6 | -1 | 1
CC(=O)c1cccc(NS(=O)(=O)c2ccc(C(=O)Nc3ccccc3)cc2)c1 | 4050 | 4 | 3 | 5 | 0 | 3
SMILES | Autofluor counter | Anthrax LF prot | BoNT A protease | GDH-TPI inh | Mtb FBA inh | BoNT-F LC inh
CCc1cc(-c2[nH]ncc2-c2ccc(OC)cc2)c(O)cc1O | 3116 | 10 | 2 | 0 | 1 | 12
CC[n+]1c(/C=C/C=C/c2ccc(N(C)C)cc2)sc2ccccc21 | 3041 | -22 | 20 | 0 | -3 | +
Cc1ccccc1C(=O)Nc1cccc(NC(=S)NC(=O)c2cccs2)c1 | u | 5 | 0 | 2 | 2 | 3
CCC(=O)NC(=S)NNC(=O)c1ccc([N+](=O)[O-])cc1 | 20381* | -4 | 0 | -8 | -1 | 0
COCCNc1nc2c(c(=O)n(Cc3ccc(OC)cc3)c(=O)n2C)n1C | 22936* | -3 | -1 | -3 | -2 | -2
Oc1ccc(C=NNC(=S)Nc2ccccc2)nc1 | 3657 | -3 | 0 | 54* | 9 | -8
